Test results reported in PubChem BioAssay (Tox21).
Records with an inconclusive call do not appear. Active and inactive are the calls of the source. Unless noted, calls follow the shape of the dose curve; as a rule, active = well fitted curve in the direction sought with a large enough effect in the repeat runs; inconclusive = weak or mixed curves; inactive = no such curve, though single readings can be large; an effect the other way counts as inactive or inconclusive. Where a SMILES comes first, the peptide text is derived from it.

Tests used:
[1] = qHTS assay to identify small molecule antagonists of the estrogen related receptor signaling pathway with the pleiotropic PPARgamma coactivator (PGC) from Tox21 10K library - cell viability counter screen (AID 1224840; active = well fitted cell-killing curve with a large enough effect in the repeat runs, not every such curve was filed as active; also: nearly all actives have a fitted effect of over 40% in size)
Summary of the method: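 Here the PGC/ERR cells serve as a cytotoxicity control: they are exposed to compounds for 17.5 hours at 37 C, and live-cell signal is quantified using CellTiter-Fluor fluorescence.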

[2] = molecular target: Thyrotropin receptor (Homo sapiens) (UniProt P16473); assay: qHTS assay to identify small molecule agonists of the thyroid stimulating hormone receptor (TSHR) signaling pathway (AID 1224843; calls by dose curve; also: nearly all actives have a fitted effect of over 45% in size)
Chain of Thyrotropin receptor (Homo sapiens) (P16473 whole entry, looked up): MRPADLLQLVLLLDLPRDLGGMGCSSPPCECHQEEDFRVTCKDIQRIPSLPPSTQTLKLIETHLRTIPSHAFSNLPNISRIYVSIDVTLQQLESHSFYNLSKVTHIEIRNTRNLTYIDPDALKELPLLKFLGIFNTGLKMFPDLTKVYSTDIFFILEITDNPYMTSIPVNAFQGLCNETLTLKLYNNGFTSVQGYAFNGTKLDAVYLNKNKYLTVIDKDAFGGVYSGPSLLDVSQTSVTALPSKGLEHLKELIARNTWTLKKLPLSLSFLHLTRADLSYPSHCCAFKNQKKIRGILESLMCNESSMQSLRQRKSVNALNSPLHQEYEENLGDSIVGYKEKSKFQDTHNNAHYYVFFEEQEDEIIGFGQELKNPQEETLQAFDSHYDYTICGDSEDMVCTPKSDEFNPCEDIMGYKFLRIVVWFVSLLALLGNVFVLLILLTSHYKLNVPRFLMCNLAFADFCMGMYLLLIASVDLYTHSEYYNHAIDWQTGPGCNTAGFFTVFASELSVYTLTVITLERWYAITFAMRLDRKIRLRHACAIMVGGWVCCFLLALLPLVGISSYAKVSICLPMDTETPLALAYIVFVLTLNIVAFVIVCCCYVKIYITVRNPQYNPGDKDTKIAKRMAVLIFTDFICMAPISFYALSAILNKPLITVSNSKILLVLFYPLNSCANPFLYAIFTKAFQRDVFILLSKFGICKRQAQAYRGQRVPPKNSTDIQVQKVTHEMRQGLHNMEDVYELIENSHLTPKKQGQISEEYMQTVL
Summary of the method: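 HEK293 cells stably bearing the thyrotropin receptor were plated at 800 cells/well and challenged with compound (30 min, RT). Accumulated cAMP was quantified via cAMP-d2 competing for cryptate-tagged antibody.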

[3] = qHTS assay to identify small molecule agonists of the hypoxia (HIF-1) signaling pathway (AID 1224846; active = well fitted activation curve with a large enough effect in the signal ratio in the repeat runs, not every such curve was filed as active; the % refers to the signal ratio)
Summary of the method: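 Hypoxia-pathway activation was scored as increased beta-lactamase from an HRE-controlled reporter in ME-180 cells; plated at 2,000 cells per well with 0.5% dialyzed FBS, they were exposed 17 hrs to compounds and then given CCF4-AM.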

[4] = qHTS assay to identify small molecule agonists of H2AX - cell viability counter screen (AID 1224847; calls by dose curve;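 also: wild-type CHO-K1 cells; top concentration of the series differs between compounds; nearly all actives have a fitted effect of over 30% in size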)
Summary of the method: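 After overnight plating of 1000 CHO-K1 cells per well, a 15-concentration compound series was applied for 3 hr at 37C. Luminescence from CellTiter-Glo, read following 30 min at room temperature, reflected cell viability.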

[5] = qHTS RealTime-Glo MT Cell Viability Assay in HepG2 cells - 24 hour (AID 1224867); also: nearly all actives have a fitted effect of over 50% in size
Summary of the method: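 Compound treatment began 5 h after plating HepG2 cells (600/well) with NanoLuc luciferase and prosubstrate. Plates stayed at 37 C for 40 h; luminescence was captured at six time points, 0 h through 40 h.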

[6] = qHTS RealTime-Glo MT Cell Viability Assay in HEK293 cells - 32 hour (AID 1224868); also: top concentration of the series differs between compounds; nearly all actives have a fitted effect of over 50% in size
Summary of the method: (§1)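 Quantitative high-throughput screen of the Tox21 10K library in HEK293: cells and RealTime-Glo reagents plated together, compound added at 5 h, luminescence monitored through 40 h at 37 C.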

[7] = A CellTox Green Cytotoxicity Assay to monitor cytotoxicity in HEK293 cells - 0 hour (AID 1224869); also: nearly all actives have a fitted effect of over 50% in size
Summary of the method: (§2)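 Seeding of HEK293 cells together with cytotoxicity dye preceded a 5 h incubation at 37 C/5% CO2. Test compounds in DMSO were then added and fluorescence monitored across 40 h.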

[8] = A CellTox Green Cytotoxicity Assay to monitor cytotoxicity in HEK293 cells - 40 hour (AID 1224871); also: nearly all actives have a fitted effect of over 45% in size
Summary of the method: as §2

[9] = qHTS RealTime-Glo MT Cell Viability Assay in HEK293 cells - 16 hour (AID 1224872); also: top concentration of the series differs between compounds; nearly all actives have a fitted effect of over 50% in size
Summary of the method: as §1

[10] = qHTS RealTime-Glo MT Cell Viability Assay in HepG2 cells - 8 hour (AID 1224873); also: nearly all actives have a fitted effect of over 55% in size
Summary of the method: (§3)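 Real-time viability: cells seeded at 600 per well together with NanoLuc and cell-permeant prosubstrate, compounds added after 5 h incubation. Luminescence tracked at 0, 8, 16, 24, 32 and 40 h of exposure.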

[11] = qHTS RealTime-Glo MT Cell Viability Assay in HEK293 cells - 40 hour (AID 1224874); conditions: RealTime-Glo luminescence; max response: hits give low values; also: nearly all actives have a fitted effect of over 50% in size
Summary of the method: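 Tox21 screen in HEK293 using RealTime-Glo MT chemistry, with cells and reagent co-dispensed. Luminescence proportional to viable cell number was captured at intervals during 40 h compound exposure at 37 C.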

[12] = A CellTox Green Cytotoxicity Assay to monitor cytotoxicity in HepG2 cells - 16 hour (AID 1224876); also: nearly all actives have a fitted effect of over 45% in size
Summary of the method: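 Nonlytic assay: viable cells exclude the dye, so fluorescence scales with cell death. HepG2 at 600 cells/well, compounds added after 5 h, signal read across 40 h.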

[13] = qHTS assay to identify small molecule agonists of the hypoxia (HIF-1) signaling pathway - cell viability counter screen (AID 1224844; calls by dose curve; also: nearly all actives have a fitted effect of over 50% in size)
Summary of the method: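 Multiplexed with the HRE beta-lactamase assay, this viability read used CellTiter-Glo luminescence (30 min, RT) on HRE-bla ME-180 cells treated 17 hrs with compounds in 0.5% dialyzed FBS medium.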

[14] = qHTS assay to identify small molecule agonists of H2AX (AID 1224845; active = well fitted activation curve with a large enough effect in the signal ratio in the repeat runs, not every such curve was filed as active; the % refers to the signal ratio)
Summary of the method: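 Phospho-H2AX Ser139 measured by HTRF (ex 320 nm; em 665 and 620 nm) after 24 hr antibody incubation. Compounds, 15 concentrations, 0.76% DMSO, were applied to CHO-K1 cells for 3hr at 37C before lysis.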

[15] = qHTS RealTime-Glo MT Cell Viability Assay in HepG2 cells - 40 hour (AID 1224870); also: nearly all actives have a fitted effect of over 50% in size
Summary of the method: as §3

[16] = A CellTox Green Cytotoxicity Assay to monitor cytotoxicity in HEK293 cells - 24 hour (AID 1224875); also: series mostly up to about 77 µM; nearly all actives have a fitted effect of over 45% in size
Summary of the method: as §2
% is scaled to controls: 0 for no effect and ±100 for the full control effect.

C=CC/C=C/C
inactive: outcome [1] | outcome [2] | outcome [3] | outcome [4] | outcome [5] | Potency [6] | Potency [7] | Potency [8] | Potency [9] | outcome [10] | max response [11] -0.772% | Potency [12]

CCCCC1CCC(O)CC1 (stereo not drawn)
inactive: outcome [1] | outcome [13] | outcome [14] | outcome [3] | outcome [4] | outcome [5] | Potency [6] | Potency [7] | outcome [15] | Potency [8] | Potency [9] | outcome [10] | max response [11] -3.78% | Potency [16] | Potency [12]

CC(Oc1cc(Cl)ccc1Cl)C(=O)O (stereo not drawn)
inactive: outcome [1] | outcome [13] | outcome [14] | outcome [3] | outcome [4] | Potency [6] | Potency [7] | outcome [15] | Potency [8] | outcome [10] | max response [11] -5.27% | Potency [16] | Potency [12]

C[C@H]1[C@@H](c2ccccc2)NC(=O)N1C
inactive: outcome [1] | outcome [2] | outcome [14] | outcome [3] | outcome [4] | Potency [6] | Potency [7] | outcome [15] | Potency [8] | outcome [10] | max response [11] -8.69% | Potency [16] | Potency [12]

CC(=O)N[C@@H](CO)C(=O)N[C@@H](CC(=O)O)C(=O)N[C@@H](CCCCN)C(=O)N1CCC[C@H]1C(=O)O (Ac-SDKP-OH)
inactive: outcome [1] | outcome [13] | outcome [14] | outcome [3] | outcome [4] | outcome [5] | Potency [6] | Potency [7] | outcome [15] | Potency [8] | Potency [9] | outcome [10] | max response [11] 3.58% | Potency [16] | Potency [12]

CC(C)=CCC/C(C)=C/COC=O
inactive: outcome [1] | outcome [2] | outcome [14] | outcome [3] | outcome [4] | outcome [5] | Potency [6] | Potency [7] | Potency [8] | Potency [9] | outcome [10] | max response [11] 0.565% | Potency [16] | Potency [12]

CC(=O)c1cc(C)oc1C
inactive: outcome [1] | outcome [3] | outcome [4] | outcome [5] | Potency [6] | Potency [7] | Potency [8] | Potency [9] | outcome [10] | max response [11] -0.494% | Potency [16] | Potency [12]

CC1=NN(c2ccc(S(=O)(=O)O)cc2)C(=O)C1
inactive: outcome [1] | outcome [2] | outcome [3] | outcome [4] | outcome [5] | Potency [6] | Potency [7] | outcome [15] | Potency [8] | Potency [9] | outcome [10] | max response [11] 3.12% | Potency [12]

CC1=C(O)C(=O)C(C)O1 (stereo not drawn)
inactive: outcome [1] | outcome [2] | outcome [14] | outcome [3] | outcome [4] | outcome [5] | Potency [6] | Potency [7] | outcome [15] | Potency [9] | outcome [10] | max response [11] 2.72% | Potency [16] | Potency [12]

Cc1c(C(=O)c2c[nH]n(C)c2=O)ccc(S(C)(=O)=O)c1C1=NOCC1
inactive: outcome [1] | outcome [13] | outcome [3] | outcome [4] | Potency [6] | Potency [7] | outcome [15] | Potency [8] | Potency [9] | outcome [10] | max response [11] 2.86% | Potency [16] | Potency [12]

[O-][n+]1cccc(/C(Cl)=N/OC[C@@H](O)CN2CCCCC2)c1
inactive: outcome [1] | outcome [13] | outcome [14] | outcome [3] | outcome [4] | outcome [5] | Potency [6] | Potency [7] | outcome [15] | Potency [8] | outcome [10] | max response [11] 2.14% | Potency [16] | Potency [12]

C=CCCCC
inactive: outcome [1] | outcome [2] | outcome [3] | outcome [4] | outcome [5] | Potency [6] | Potency [7] | Potency [8] | Potency [9] | outcome [10] | max response [11] 10.8% | Potency [12]

N#Cc1ccccc1O
inactive: outcome [1] | outcome [2] | outcome [14] | outcome [3] | outcome [5] | Potency [6] | Potency [7] | outcome [15] | Potency [8] | Potency [9] | outcome [10] | max response [11] 15.1% | Potency [16] | Potency [12]

CC(C)OC(=O)CCC(=O)OC(C)C
inactive: outcome [1] | outcome [2] | outcome [3] | outcome [4] | outcome [5] | Potency [6] | Potency [7] | Potency [8] | Potency [9] | outcome [10] | max response [11] 8.19% | Potency [16] | Potency [12]

C=C(C)[C@@H]1CC=C(C)CC1
inactive: outcome [1] | outcome [13] | outcome [14] | outcome [3] | outcome [4] | Potency [6] | Potency [7] | outcome [15] | Potency [8] | Potency [9] | outcome [10] | max response [11] 1.3% | Potency [16] | Potency [12]

O=C(O)c1cc2ccccc2nc1C(=O)O
inactive: outcome [1] | outcome [2] | outcome [14] | outcome [3] | outcome [4] | outcome [5] | Potency [6] | Potency [7] | outcome [15] | Potency [8] | outcome [10] | max response [11] -2.29% | Potency [16] | Potency [12]

CC(=O)Nc1ccc(OC(=O)c2ccccc2OC(C)=O)cc1
inactive: outcome [1] | outcome [2] | outcome [14] | outcome [3] | outcome [4] | outcome [5] | Potency [6] | Potency [7] | outcome [15] | Potency [9] | outcome [10] | max response [11] 3.46% | Potency [12]
